Inconclusive results are not listed. Activity calls are given as the source filed them. The call rests on the fitted dose curve; in most records, active means well fitted activation curve with a large enough effect in the signal ratio in the repeat runs (not every such curve was filed as active); inconclusive means weak or mixed curves; inactive means flat fitted curve, though single readings scatter; the % refers to the signal ratio.

The nature of this experiment: qHTS assay to identify small molecule agonists of the hypoxia (HIF-1) signaling pathway (AID 1224846). The following applies: HRE-bla ME-180 cells, beta-lactamase ratio, 17 h; series mostly up to 76.8 µM. The text has this: U.S. Tox21 Program National Center for Advancing Translational Sciences [NCATS] NIH Chemical Genomics Center [NCGC] U.S. Environmental Protection Agency [EPA] National Institutes of Environmental Health Sciences [NIEHS] National Toxicology Program [NTP] U.S. Food and Drug Administration [FDA] Tox21 Assay Overview: Hypoxia-inducible factor-1 (HIF-1) is the major hypoxia-regulated transcription factor that controls cellular responses to low oxygen concentration. HIF-1 is composed of two subunits: hypoxia responsive HIF-1-alpha and constitutively expressed HIF-1-beta, which is also known as aryl hydrocarbon receptor nuclear translocator. During hypoxic conditions, HIF-1-alpha heterodimerizes with HIF-1-beta and translocates into the nucleus where the HIF-1 complex binds to the hypoxia-response element (HRE) and activates expression of target genes such as VEGF (vascular endothelial growth factor). The HIF-1 pathway is essential to normal growth and development, and is involved in the pathophysiology of cancer, inflammation, and ischemia. Using a beta-lactamase reporter-gene under control of the hypoxia response element, a cell-based assay [CellSensor(TM) HRE-bla ME-180 from Life Technologies, Carlsbad, CA] was used to measure hypoxia-induced signaling. Tox21 10K library compounds were measured for their ability to induce the reporter gene activity.
Tox21 Assay Protocol Summary: HRE-bla ME-180 cells were dispensed at 2,000 cells per well in 6 uL of assay medium containing 0.5% dialyzed FBS into black wall/clear-bottom 1536-well plates using a Multidrop Combi (Thermo Scientific, Waltham, MA) dispenser. After the assay plates were incubated at 37C and 5% CO2 for 5 hrs, 23 nL of compounds dissolved in DMSO, positive controls or DMSO only was transferred to each well of the assay plate using a Pintool station (Kalypsys, San Diego, CA). The assay plates were incubated at 37C and 5% CO2 for 17 hrs. One uL of LiveBLAzerTM B/G FRET substrate (CCF4-AM) (Life Technologies) was added to each well using a Flying Reagent Dispenser (Aurora Discovery, San Diego, CA).
(In general: Quantitative high-throughput screening tests each substance at several concentrations.)
As for `CC1(C)CC(=O)CC(C)(C)N1`, the result was inactive. With `C[C@H]1C[C@H]2[C@@H]3CCC4=CC(=O)C=C[C@]4(C)[C@@]3(F)[C@@H](O)C[C@]2(C)[C@@]1(O)C(=O)COP(=O)(O)O` the entry was “inactive”; with `O=C(Nc1ccccc1)c1cc([N+](=O)[O-])ccc1Cl`, “inactive”.

In the case of `COc1ccc(C(=O)c2ccc(C)cc2)c(O)c1`, the outcome was inactive. With `O=C(OCCOCCOCCOC(=O)c1ccccc1)c1ccccc1` the entry was “inactive”; with `CC(C)(C)c1cc(C=O)cc(C(C)(C)C)c1O`, “inactive”; with `C=CC(=O)OCCCCCCCCCC`, “inactive”. The entry for `FC(F)(Cl)C(F)(Cl)Cl` is “inactive”; for `CC(C)(O)C(=O)O` it is “inactive”.

For the compound `O=C(O)COCC(=O)O`, the outcome was inactive. With `CCC(C(=O)O)c1ccc(N2Cc3ccccc3C2=O)cc1` (stereo not given) the entry was “inactive”; with `O=c1[nH]nc(-c2ccc([N+](=O)[O-])o2)o1`, “inactive”. Turning to `O=S(=O)(O)c1cc(Cl)c(Cl)cc1Cl`, the outcome was inactive.

For `CC(C)C[C@H](NC(=O)[C@H](Cc1ccccc1)NC(=O)c1cnccn1)B(O)O`, the result was inactive.

With `Cc1cc(C)c(C)c(O)c1`, the outcome was inactive. With `O=C(C1CCCCC1)N1CC(=O)N2CCCc3ccccc3C2C1` (stereo not given) the entry was “inactive”; with `SCCOCCOCCS`, “inactive”; with `Cc1ccc(S(=O)(=O)NC(=O)NC2CCCC2)cc1`, “inactive”. Turning to `CC1(C)CC(O)CC(C)(C)N1[O]`, the outcome was inactive.

On to `CCCCCCCCCCCC(=O)OCC`, for which the result was inactive. With `OCCc1ccncc1` the entry was “inactive”; with `COC(=O)c1cc(Cl)ccc1[N+](=O)[O-]`, “inactive”. With `C1=COCCC1` the entry was “inactive”; with `NC(=O)c1ccccc1C(N)=O`, “inactive”. The entry for `COC(=O)Cc1cccc2ccccc12` is “inactive”. As to `CCCCC(CC)COCCC#N` (stereo not given), the outcome was inactive. With `Clc1cccc(C(c2ccc3nc[nH]c3c2)n2ccnc2)c1` (stereo not given) the entry was “inactive”. For the compound `CCC(=O)O[C@]1(C(=O)COC)[C@@H](C)C[C@H]2[C@@H]3CCC4=CC(=O)C=C[C@]4(C)C3(F)[C@@H](O)C[C@@]21C` (stereo not given in full), the result was inactive. The entry for `O=C(Cl)c1ccc(F)c(Cl)c1` is “inactive”; for `CCOc1cc(OCC)c(C(C)=O)cc1OCC` it is “inactive”; for `C/C(=C\C(C)CC(C)CC(C)C)C1CC(=O)OC1=O` (stereo not given) it is “inactive”. The entry for `CCOc1ccc2c(c1)C(C)CC(C)(C)N2` (stereo not given) is “inactive”; for `C=CCCC` it is “inactive”. The entry for `Cc1nc2sccn2c(=O)c1CCN1CCC(=C(c2ccc(F)cc2)c2ccc(F)cc2)CC1` is “inactive”; for `CC(C)NC(=O)c1ccccc1N` it is “inactive”; for `N#Cc1ccc(CC(=O)c2cccc(C(F)(F)F)c2)cc1` it is “inactive”. As for `O=C(O)c1ccc2cc(O)ccc2c1`, the result was inactive. For the compound `CC1=C(C)C(=O)C(C(CCCCCC(=O)O)c2ccccc2)=C(C)C1=O` (stereo not given), the result was inactive.

In the case of `CC(C)=CCC[C@H](C)CCO`, the result was inactive.

In the case of `CC(=O)Nc1ccn(C2COC(COC(=O)c3ccccc3)O2)c(=O)n1` (stereo not given), the outcome was inactive.
